Laboratory results reported in PubChem BioAssay AID1159580 (chemical genetic matrix, 2015).
“And” between values parts separate entries of the source, which are not always exact repeats. Equal entries are not always repeated. In all, about 5,500 compounds went through this assay and about 2,000 (36%) were called active. Another 18% or so got no clear call; they are omitted. Rule as the data show it: active = normalized growth mostly below about 0.91 (no sharp cut-off); inconclusive = no clear call, values can overlap the other calls; inactive = mostly above about 0.92. The list shows a part of the results.

Assay: chemical genetic growth profiling, strain panel (AID 1159580);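 also: tested at 20 µM; growth read once vehicle control cultures reached saturation at 30 °C; 1 = growth at the plate median or of vehicle wells; lower values mean less growth of the strain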
Details: S. cerevisiae deletion strains, growth OD

Measured: normalized growth

CC1OC1P(=O)(O)O (stereo not given)
inactive: locus YAL021C, strain ccr4, hits give low values 1 | locus YAL026C, strain drs2, hits give low values 1.02 | locus YAL030W, strain snc1, hits give low values 0.998 | locus YAL040C, strain CLN3, hits give low values 0.959 | locus YBL061C, strain skt5, hits give low values 0.996 | locus YBR009C, strain hhf1, hits give low values 0.978 | locus YBR021W, strain FUR4, hits give low values 0.973 | locus YBR023C, strain chs3, hits give low values 0.988 | locus YBR171W, strain sec66, hits give low values 1 | locus YBR229C, strain ROT2, hits give low values 0.994 | locus YBR231C, strain swc5, hits give low values 0.992 | locus YBR279W, strain paf1, hits give low values 0.991 | locus YCL011C, strain gbp2, hits give low values 1.03 | locus YCL016C, strain dcc1, hits give low values 0.984 | locus YCL029C, strain bik1, hits give low values 0.993 | locus YCL061C, strain MRC1 (second series), hits give low values 1.01 | locus YCL069W, strain vba3, hits give low values 1 | locus YCR088W, strain abp1, hits give low values 1 | locus YDL005C, strain med2, hits give low values 0.977 | locus YDL035C, strain GPR1, hits give low values 0.991 | locus YDL040C, strain nat1, hits give low values 0.991 | locus YDL074C, strain BRE1, hits give low values 1.04 | locus YDL101C, strain DUN1, hits give low values 0.992 | locus YDL134C, strain PPH21, hits give low values 0.977 | locus YDL185W, strain tfp1, hits give low values 0.979 | locus YDL192W, strain arf1, hits give low values 0.991 | locus YDR001C, strain nth1, hits give low values 1 | locus YDR069C, strain doa4, hits give low values 0.986 | locus YDR101C, strain arx1, hits give low values 1 | locus YDR137W, strain rgp1, hits give low values 1.01 | locus YDR150W, strain NUM1, hits give low values 0.994 and 1 | locus YDR159W, strain sac3, hits give low values 0.934 | locus YDR162C, strain NBP2, hits give low values 0.987 | locus YDR195W, strain ref2 0.983 | locus YDR297W, strain sur2, hits give low values 1.01 | locus YDR318W, strain mcm21, hits give low values 0.984 | locus YDR334W, strain swr1, hits give low values 1 | locus YDR335W, strain msn5, hits give low values 0.996 | locus YDR363W, strain ESC2, hits give low values 0.974 | locus YDR388W, hits give low values 0.988 | locus YDR392W, strain spt3, hits give low values 0.892 | locus YDR502C, strain sam2, hits give low values 0.983 | locus YEL003W, strain gim4, hits give low values 1 | locus YEL037C, strain rad23, hits give low values 1 | locus YEL061C, strain CIN8 (second series), hits give low values 1 | locus YEL061C, strain CIN8, hits give low values 1 | locus YER002W, strain NOP16, hits give low values 0.978 | locus YER015W, strain faa2, hits give low values 0.981 | locus YER016W, strain bim1, hits give low values 0.974 | locus YER110C, hits give low values 0.987 | locus YER111C, strain swi4, hits give low values 1 | locus YER155C, strain BEM2 (second series), hits give low values 0.965 | locus YER155C, strain BEM2, hits give low values 0.994 | locus YER167W, strain BCK2, hits give low values 0.973 | locus YFR010W, strain ubp6, hits give low values 1 | locus YGL078C, strain dbp3, hits give low values 0.988 | locus YGL086W, strain mad1, hits give low values 1 | locus YGL167C, strain pmr1, hits give low values 0.997 | locus YGL173C, strain kem1, hits give low values 0.99 | locus YGL227W, strain vid30, hits give low values 1 | locus YGL240W, strain doc1, hits give low values 0.968 | locus YGL248W, strain PDE1, hits give low values 1.01 | locus YGL253W, strain hxk2, hits give low values 1.03 | locus YGR078C, strain PAC10, hits give low values 1.02 | locus YGR135W, strain pre9, hits give low values 0.966 | locus YGR252W, strain gcn5, hits give low values 0.982 | locus YHR013C, strain ard1, hits give low values 0.987 | locus YHR027C, strain rpn1, hits give low values 0.993 | locus YHR030C, strain SLT2, hits give low values 0.994 | locus YHR079C, strain IRE1 (second series), hits give low values 0.989 | locus YHR094C, strain hxt1, hits give low values 0.987 | locus YHR129C, strain ARP1, hits give low values 0.987 | locus YHR142W, strain chs7, hits give low values 1.01 | locus YHR200W, strain rpn10, hits give low values 0.989 | locus YIL066C, strain RNR3, hits give low values 1 | locus YIL073C, strain SPO22, hits give low values 0.944 | locus YIL125W, strain kgd1, hits give low values 0.992 | locus YIR030C, strain dcg1, hits give low values 0.985 | locus YJL092W, strain hpr5, hits give low values 1 | locus YJL095W, strain BCK1 (second series), hits give low values 0.998 | locus YJL095W, strain BCK1, hits give low values 1.01 | locus YJL115W, strain asf1, hits give low values 1 | locus YJL129C, strain trk1, hits give low values 1.01 | locus YJL134W, strain LCB3, hits give low values 0.989 | locus YJL154C, strain vps35, hits give low values 0.996 | locus YJL164C, strain tpk1, hits give low values 0.986 | locus YJL166W, strain qcr8, hits give low values 0.986 | locus YJL168C, strain set2, hits give low values 0.989 | locus YJL187C, strain SWE1 (second series), hits give low values 1.02 | locus YJR043C, strain POL32, hits give low values 1.01
